This is an account of results in ChEMBL document CHEMBL2218924, “A broad activity screen in support of a chemogenomic map for kinase signalling research and drug discovery” (Biochem J, 2013).

Test [1] has as its target BDNF/NT-3 growth factors receptor (Homo sapiens) (UniProt Q16620). The conditions noted are these: at 10 µM.
The target in test [2] is T1, Tyrosine-protein kinase TXK (Homo sapiens) (UniProt P42681).
T1 sequence (whole entry): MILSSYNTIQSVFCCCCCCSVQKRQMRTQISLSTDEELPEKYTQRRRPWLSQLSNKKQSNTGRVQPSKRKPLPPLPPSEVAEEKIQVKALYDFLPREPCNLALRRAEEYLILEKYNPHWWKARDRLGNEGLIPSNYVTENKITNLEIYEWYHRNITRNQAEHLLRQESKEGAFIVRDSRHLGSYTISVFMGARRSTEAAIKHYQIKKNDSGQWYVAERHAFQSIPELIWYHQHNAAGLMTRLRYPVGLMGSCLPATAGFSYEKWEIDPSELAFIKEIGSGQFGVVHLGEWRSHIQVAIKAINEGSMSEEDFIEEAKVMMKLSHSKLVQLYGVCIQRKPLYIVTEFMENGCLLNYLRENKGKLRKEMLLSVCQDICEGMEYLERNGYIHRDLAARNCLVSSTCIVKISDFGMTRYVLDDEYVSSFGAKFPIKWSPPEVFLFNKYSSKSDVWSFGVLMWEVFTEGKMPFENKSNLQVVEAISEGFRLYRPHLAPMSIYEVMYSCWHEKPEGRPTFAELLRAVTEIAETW
The following applies: at 1 µM.

The target of test [3] is T1, Tyrosine-protein kinase TXK (Homo sapiens). The following applies: at 10 µM.
Test [4] deals with T2, Serine/threonine-protein kinase ULK2 (Homo sapiens) (UniProt Q8IYT8).
T2 sequence (whole entry): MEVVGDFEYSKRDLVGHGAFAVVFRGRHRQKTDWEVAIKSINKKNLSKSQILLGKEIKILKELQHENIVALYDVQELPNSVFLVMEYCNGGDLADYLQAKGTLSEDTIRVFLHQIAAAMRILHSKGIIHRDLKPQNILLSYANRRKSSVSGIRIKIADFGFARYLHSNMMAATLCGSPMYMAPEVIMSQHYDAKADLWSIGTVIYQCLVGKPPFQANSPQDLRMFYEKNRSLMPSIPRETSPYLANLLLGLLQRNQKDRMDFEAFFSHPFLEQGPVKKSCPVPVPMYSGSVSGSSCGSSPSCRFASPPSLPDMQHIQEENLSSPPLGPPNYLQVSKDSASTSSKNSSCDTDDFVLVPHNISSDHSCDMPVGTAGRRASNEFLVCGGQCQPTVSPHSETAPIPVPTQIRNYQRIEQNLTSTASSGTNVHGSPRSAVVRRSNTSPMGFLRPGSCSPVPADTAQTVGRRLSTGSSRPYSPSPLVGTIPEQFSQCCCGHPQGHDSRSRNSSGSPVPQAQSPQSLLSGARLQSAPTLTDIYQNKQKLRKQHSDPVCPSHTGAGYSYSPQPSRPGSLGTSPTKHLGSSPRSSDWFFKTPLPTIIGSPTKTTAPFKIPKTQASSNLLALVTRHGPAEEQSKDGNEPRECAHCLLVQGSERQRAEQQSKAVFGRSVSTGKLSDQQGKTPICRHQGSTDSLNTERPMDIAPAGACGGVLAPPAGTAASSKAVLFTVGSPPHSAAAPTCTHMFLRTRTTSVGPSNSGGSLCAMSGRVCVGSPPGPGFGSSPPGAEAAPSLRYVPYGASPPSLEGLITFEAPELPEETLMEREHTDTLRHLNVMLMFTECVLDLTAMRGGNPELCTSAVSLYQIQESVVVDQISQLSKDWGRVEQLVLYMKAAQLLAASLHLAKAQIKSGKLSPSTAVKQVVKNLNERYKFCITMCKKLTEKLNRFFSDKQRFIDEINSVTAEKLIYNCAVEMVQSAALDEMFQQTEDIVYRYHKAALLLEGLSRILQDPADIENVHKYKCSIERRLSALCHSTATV
The conditions noted are these: at 1 µM.

Test [5] has as its target T2, Serine/threonine-protein kinase ULK2 (Homo sapiens). The conditions noted are these: at 10 µM.
In test [6] the target is T3, Serine/threonine-protein kinase ULK3 (Homo sapiens) (UniProt Q6PHR2).
T3 sequence (whole entry): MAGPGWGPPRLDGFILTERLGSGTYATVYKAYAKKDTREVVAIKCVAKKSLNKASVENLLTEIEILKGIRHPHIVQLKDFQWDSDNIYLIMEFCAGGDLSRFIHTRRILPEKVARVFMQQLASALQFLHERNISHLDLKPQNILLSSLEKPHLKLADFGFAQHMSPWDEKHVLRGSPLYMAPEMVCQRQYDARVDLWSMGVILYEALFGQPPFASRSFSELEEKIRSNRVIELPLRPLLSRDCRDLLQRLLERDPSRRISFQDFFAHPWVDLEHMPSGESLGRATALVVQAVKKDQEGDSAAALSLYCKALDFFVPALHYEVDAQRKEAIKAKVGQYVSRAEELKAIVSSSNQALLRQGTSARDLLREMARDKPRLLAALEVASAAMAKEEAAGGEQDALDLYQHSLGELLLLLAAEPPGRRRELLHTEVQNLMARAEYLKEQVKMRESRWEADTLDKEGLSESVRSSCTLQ
The conditions noted are these: at 1 µM.

For test [7], the target named is T3, Serine/threonine-protein kinase ULK3 (Homo sapiens). The conditions noted are these: at 10 µM.
For test [8], the target named is Serine/threonine-protein kinase VRK2 (Homo sapiens) (UniProt Q86Y07). The conditions noted are these: at 1 µM.
The target is the same in test [9]. The following applies: at 10 µM.
For test [10], the target named is Serine/threonine-protein kinase WNK2 (Homo sapiens) (UniProt Q9Y3S1). The conditions noted are these: at 1 µM.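 Further: residual WNK2 kinase activity expressed as percent of uninhibited control, assayed in MOPS buffer at pH 7.0 containing EDTA.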

The term residual activity denotes the signal under treatment as a percentage of the control signal.

Sequence of Serine/threonine-protein kinase VRK2 (Homo sapiens) (Q86Y07 whole entry): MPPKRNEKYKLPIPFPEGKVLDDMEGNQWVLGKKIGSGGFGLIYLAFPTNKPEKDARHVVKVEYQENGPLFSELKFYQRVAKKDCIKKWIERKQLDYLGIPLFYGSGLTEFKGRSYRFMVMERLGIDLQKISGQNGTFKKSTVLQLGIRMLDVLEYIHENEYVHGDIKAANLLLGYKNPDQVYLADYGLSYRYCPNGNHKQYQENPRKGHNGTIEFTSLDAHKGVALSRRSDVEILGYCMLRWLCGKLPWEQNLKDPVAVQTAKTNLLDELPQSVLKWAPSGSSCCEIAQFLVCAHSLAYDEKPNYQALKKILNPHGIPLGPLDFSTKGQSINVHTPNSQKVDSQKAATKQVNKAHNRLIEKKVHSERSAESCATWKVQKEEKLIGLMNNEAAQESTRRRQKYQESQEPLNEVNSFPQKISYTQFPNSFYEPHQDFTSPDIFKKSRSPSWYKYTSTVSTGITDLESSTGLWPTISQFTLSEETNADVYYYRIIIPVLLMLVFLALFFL
Sequence of Serine/threonine-protein kinase WNK2 (Homo sapiens) (Q9Y3S1 whole entry): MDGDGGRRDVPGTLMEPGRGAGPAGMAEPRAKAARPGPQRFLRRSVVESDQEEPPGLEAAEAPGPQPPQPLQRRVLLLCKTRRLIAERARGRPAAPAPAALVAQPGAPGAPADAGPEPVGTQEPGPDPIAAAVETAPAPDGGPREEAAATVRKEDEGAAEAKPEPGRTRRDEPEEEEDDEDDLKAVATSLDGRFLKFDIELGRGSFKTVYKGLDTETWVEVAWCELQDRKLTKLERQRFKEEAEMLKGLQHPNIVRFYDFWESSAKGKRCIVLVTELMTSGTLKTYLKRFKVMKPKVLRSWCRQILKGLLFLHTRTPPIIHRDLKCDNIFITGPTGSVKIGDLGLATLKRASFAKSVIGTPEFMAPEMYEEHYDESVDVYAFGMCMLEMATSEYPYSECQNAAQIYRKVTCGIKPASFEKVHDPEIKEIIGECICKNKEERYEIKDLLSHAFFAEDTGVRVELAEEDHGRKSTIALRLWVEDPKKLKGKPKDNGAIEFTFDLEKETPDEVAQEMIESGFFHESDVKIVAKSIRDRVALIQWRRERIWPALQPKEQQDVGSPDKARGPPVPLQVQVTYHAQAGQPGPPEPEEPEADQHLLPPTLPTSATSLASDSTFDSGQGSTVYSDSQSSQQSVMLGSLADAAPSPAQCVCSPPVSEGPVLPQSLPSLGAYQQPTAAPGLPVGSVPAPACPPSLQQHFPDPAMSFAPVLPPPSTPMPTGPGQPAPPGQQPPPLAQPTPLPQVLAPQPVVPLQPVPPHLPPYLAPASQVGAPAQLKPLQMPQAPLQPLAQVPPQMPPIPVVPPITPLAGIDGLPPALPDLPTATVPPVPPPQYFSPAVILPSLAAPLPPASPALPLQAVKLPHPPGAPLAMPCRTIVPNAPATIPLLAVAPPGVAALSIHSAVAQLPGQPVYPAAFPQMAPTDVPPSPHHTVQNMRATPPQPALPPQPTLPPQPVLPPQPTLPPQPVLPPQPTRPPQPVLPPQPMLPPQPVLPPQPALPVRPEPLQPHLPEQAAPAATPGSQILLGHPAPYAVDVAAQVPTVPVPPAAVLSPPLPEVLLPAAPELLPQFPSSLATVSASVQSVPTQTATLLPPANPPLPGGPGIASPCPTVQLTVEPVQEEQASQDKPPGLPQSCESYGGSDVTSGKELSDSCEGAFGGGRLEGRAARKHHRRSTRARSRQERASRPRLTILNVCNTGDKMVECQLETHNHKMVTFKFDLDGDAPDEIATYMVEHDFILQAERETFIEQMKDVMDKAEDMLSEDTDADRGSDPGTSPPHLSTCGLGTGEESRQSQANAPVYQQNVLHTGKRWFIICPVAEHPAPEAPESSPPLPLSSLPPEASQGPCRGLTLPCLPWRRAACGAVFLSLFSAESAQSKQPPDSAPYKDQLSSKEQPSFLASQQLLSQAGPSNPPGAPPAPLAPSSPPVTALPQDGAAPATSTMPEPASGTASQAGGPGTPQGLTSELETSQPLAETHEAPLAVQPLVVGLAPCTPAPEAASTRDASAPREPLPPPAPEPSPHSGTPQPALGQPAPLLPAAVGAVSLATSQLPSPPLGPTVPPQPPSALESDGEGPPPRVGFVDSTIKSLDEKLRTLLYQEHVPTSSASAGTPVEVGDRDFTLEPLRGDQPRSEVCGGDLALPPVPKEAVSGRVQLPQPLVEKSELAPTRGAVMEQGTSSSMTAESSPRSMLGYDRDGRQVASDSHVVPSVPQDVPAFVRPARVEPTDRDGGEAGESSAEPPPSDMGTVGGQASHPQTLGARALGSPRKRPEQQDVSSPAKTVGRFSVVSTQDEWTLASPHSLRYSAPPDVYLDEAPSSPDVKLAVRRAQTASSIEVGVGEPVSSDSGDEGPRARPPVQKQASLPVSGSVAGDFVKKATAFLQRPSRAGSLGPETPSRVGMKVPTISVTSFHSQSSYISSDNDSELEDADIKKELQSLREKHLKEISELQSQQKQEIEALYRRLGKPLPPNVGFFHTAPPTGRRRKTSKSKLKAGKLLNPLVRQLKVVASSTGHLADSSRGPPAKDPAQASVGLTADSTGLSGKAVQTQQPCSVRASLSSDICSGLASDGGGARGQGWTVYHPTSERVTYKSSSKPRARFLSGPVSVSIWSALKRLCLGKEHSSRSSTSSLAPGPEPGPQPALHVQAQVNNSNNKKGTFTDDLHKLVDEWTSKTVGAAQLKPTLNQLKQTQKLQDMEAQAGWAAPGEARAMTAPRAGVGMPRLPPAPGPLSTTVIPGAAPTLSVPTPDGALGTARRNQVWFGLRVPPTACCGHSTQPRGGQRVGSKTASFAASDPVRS
Sequence of BDNF/NT-3 growth factors receptor (Homo sapiens) (Q16620 32-822 limits assumed): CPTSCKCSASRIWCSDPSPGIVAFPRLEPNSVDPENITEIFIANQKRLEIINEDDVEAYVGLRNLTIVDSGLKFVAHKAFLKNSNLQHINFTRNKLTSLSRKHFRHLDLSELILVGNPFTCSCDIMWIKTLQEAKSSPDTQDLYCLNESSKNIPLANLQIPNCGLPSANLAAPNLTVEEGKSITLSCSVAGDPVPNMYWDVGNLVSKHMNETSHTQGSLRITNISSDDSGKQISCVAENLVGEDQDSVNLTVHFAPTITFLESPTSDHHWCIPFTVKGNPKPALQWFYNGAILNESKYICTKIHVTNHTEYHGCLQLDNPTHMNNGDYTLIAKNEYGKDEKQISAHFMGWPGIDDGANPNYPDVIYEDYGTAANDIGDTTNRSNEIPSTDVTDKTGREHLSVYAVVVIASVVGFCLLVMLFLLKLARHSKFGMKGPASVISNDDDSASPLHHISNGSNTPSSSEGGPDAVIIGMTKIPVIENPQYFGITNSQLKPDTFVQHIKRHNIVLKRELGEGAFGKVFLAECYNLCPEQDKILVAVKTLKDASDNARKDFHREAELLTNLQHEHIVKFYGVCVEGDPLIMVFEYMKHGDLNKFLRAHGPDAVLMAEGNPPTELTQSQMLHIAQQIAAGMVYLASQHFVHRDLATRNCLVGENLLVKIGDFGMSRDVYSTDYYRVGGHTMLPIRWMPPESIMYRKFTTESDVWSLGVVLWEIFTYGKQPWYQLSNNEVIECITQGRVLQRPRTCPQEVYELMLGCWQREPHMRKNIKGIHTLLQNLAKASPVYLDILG

Take `Nc1nc(Nc2ccc(S(N)(=O)=O)cc2)nn1C(=S)Nc1c(F)cccc1F`: the residual activity in [1] amounted to 0%; in test [2], 71%; in test [3], 32%; in test [4] it was 4%; in test [5], 0%; in [6], 0%. In addition, the residual activity was 1% in [7], 84% (inactive) in test [8] and 37% in test [9].
Consider `CCN(CC)CCCCN1c2ccccc2Oc2ccc(Cl)cc21`, for which the residual activity in [1] was 87%; in test [2], 99%; in test [3] it was 81%; in test [4], 116%; in test [5] it was 96%; in test [6] it was 111%. For the same compound, the residual activity in test [7] was 98%; in test [8], 126% (inactive); in test [9], 99%; in [10], 122% (inactive).
For the compound `N#CC(C#N)=C(N)/C(C#N)=C/c1ccc(O)cc1`, the residual activity in [1] is 116%; in test [2] it was 78%; in test [3], 67%; in [6], 100%; in test [7], 92%; in [8], 100% (inactive). Also, in test [9], the residual activity was found to be 94%.
As for `CO[C@@H]1[C@H](N(C)C(=O)c2ccccc2)C[C@H]2O[C@]1(C)n1c3ccccc3c3c4c(c5c6ccccc6n2c5c31)C(=O)NC4`, the residual activity in test [1] was -12%; in test [2], 82%; in test [3], 69%; in test [5], 76%; in [6], 17%; in test [7], 5%. Also, the residual activity in test [8] is 99% (inactive); in test [9], 94%; in test [10], 90% (inactive).
For the compound `Cc1cccc(-c2[nH]c(C(C)(C)C)nc2-c2ccc3c(c2)OCO3)n1`, the residual activity in [3] is 98%; in test [5], 94%; in test [6] it was 104%; in test [7] it was 96%; in [8] it was 105% (inactive); in test [9], 71%. Moreover, in test [10], the residual activity is 106% (inactive).
For the compound `Cc1cncc2cccc(S(=O)(=O)N3CCCN(C(=O)CN)C[C@H]3C)c12`, the residual activity in [2] was 100%; in test [3], 91%; in test [4], 93%; in test [5] it was 47%; in [6], 97%; in test [7], 59%. Moreover, the residual activity in test [8] was 94% (inactive); in [9], 66%.
For the compound `COc1cc2ncnc(Nc3ccc(NC(=O)c4ccccc4)cc3)c2cc1OC`, the residual activity in test [1] was 21%; in [2], 95%; in test [3] it was 82%; in [4], 108%; in test [5], 104%; in test [6], 99%. The residual activity in [7] was 69%; in [8], 110% (inactive); in test [9], 55%; in [10] it was 52% (inactive).
For the compound `CCC(=O)Nc1ccc2ncnc(Nc3cccc(Br)c3)c2c1`, the residual activity came out at 119% in [1]; 108% in [2]; 78% in test [3]; 106% in test [4]; 100% in test [5]; 107% in test [6]. Moreover, the residual activity in test [7] was 89%; in test [8], 106% (inactive); in test [9], 86%; in [10], 99% (inactive).
On to `COc1cc2ncc(-c3ccccc3)nc2cc1OC`, for which the residual activity in test [1] is 37%; in [2], 96%; in [3], 73%; in [7], 86%.
Turning to `COc1cc2ncnc(N3CCN(C(=O)Nc4ccc(Oc5ccccc5)cc4)CC3)c2cc1OC`, the residual activity in [1] came to 44%; in [2] it was 108%; in test [3], 119%; in test [4], 100%; in [5], 100%; in test [6], 97%. Besides, the residual activity in [7] was 90%; in [8], 94% (inactive); in test [9], 86%; in test [10] it was 84% (inactive).
On to `O=[N+]([O-])c1ccc(-c2nc(-c3ccc(F)cc3)c(-c3ccncc3)[nH]2)cc1`, for which the residual activity in test [1] was 107%; in [2] it was 61%; in test [3], 66%; in [4], 112%; in [5], 106%; in [6] it was 103%. Moreover, the residual activity in test [7] was 103%; in test [9], 93%; in [10], 102% (inactive).
With `O=C1c2ccccc2-[n+]2ccc3c([nH]c4ccccc43)c21`, the residual activity amounted to 89% in test [1]; 75% in test [2]; 75% in test [3]; 96% in test [5]; 92% in test [6]; 95% in [7]. The residual activity is 93% (inactive) in test [8], 92% in [9] and 95% (inactive) in [10].
In the case of `C[C@@H](N)[C@H]1CC[C@H](C(=O)Nc2ccncc2)CC1`, the residual activity stood at 99% in test [1]; 100% in [2]; 94% in test [3]; 85% in [4]; 39% in [5]; 95% in [6]. Further, the values for the residual activity in test [7], in test [8] and in [10] were 68%, 96% (inactive) and 95% (inactive), respectively.
As for `COc1cc2ncnc(Nc3ccc(O)c(Br)c3)c2cc1OC`, the residual activity in test [1] stood at 87%; in [2], 81%; in test [3], 46%; in test [4] it was 89%; in [5], 76%; in test [6], 91%. In addition, the residual activity was 50% in test [7], 83% (inactive) in test [8], 56% in [9] and 96% (inactive) in test [10].
`CC(C)n1cnc2/c(=N/c3cccc(Cl)c3)nc(NCCO)[nH]c21`: the residual activity in [1] was 2%; in [2] it was 68%; in [3] it was 37%; in test [4], 68%; in test [5], 31%; in test [6], 42%. Besides, the residual activity in test [7] was 11%; in test [8] it was 71% (inactive); in test [9] it was 19%; in [10], 90% (inactive).
With `N#Cc1cnc2cnc(NCc3cccnc3)cc2c1Nc1ccc(F)c(Cl)c1`, the residual activity in test [1] worked out at 1%; in test [2] it was 86%; in test [3], 69%; in test [6] it was 100%; in test [7] it was 88%; in test [9], 93%.
As for `Cc1cc(Nc2nc(-c3ccccc3)nc3ccccc23)n[nH]1`, the residual activity in test [1] was 0%; in test [2], 30%; in [3], 2%; in test [6] it was 29%; in test [7] it was 4%; in test [10] it was 74% (inactive).
Regarding `CC(=O)O/N=C1\C(=C2\C(=O)Nc3cc(Br)ccc32)Nc2ccccc21`, the residual activity in test [1] was 1%; in test [2], 74%; in test [3] it was 19%; in [4], 93%; in test [5], 101%; in test [6] it was 95%. Further, the residual activity is 66% in [7], 99% (inactive) in [8], 97% in test [9] and 104% (inactive) in test [10].
Turning to `Cc1nc(-c2ccccc2)c(-c2ccncc2)o1`, the residual activity in test [1] was 53%; in [2] it was 86%; in [3] it was 88%; in test [4], 118%; in test [5] it was 112%; in [6] it was 104%. In addition, the residual activity in test [7] is 104%; in test [8] it was 109% (inactive); in [9], 103%; in test [10] it was 117% (inactive).
